High-throughput results from PubChem.
aSyn 5UTR act: Activators working through SNCA 5'UTR binding (MLPCN) | alpha-synuclein 5'UTR reporter, activators screen | activity score, % (tested at 7.5 µM), hits read low | hit rate 7.1% among 300,000 | AID 1814; in the data active = activity score below about -60%
* hit, by the source's call. Only a sample is shown.

SMILES	aSyn 5UTR act
CCOc1ccc(C(=O)NC(=S)Nc2cccnc2)cc1	-135*
C=CCn1c(SCC(=O)c2[nH]c(C)c(C(=O)OCC)c2C)nc2scc(-c3ccccc3)c2c1=O	57
CC(=O)c1cccc(NC(=S)NC(=O)c2ccc(Br)cc2)c1	-143*
CCCOc1ccc(C(=O)Nc2cccnc2)cc1	-181*
S=C(NCCc1ccccc1)NC1CCCCCC1	-114*
O=[N+]([O-])c1ccc(N2CCN(c3ccccc3)CC2)nc1	-76*
O=C(OCc1nnc(-c2ccccc2)o1)c1ccc2c(c1)OCCO2	-62*
CC(=O)Oc1ccc(C(=O)Nc2ccc(C3(C#N)CCCC3)cc2)cc1	-142*
Cc1cc(C)c2c(n1)sc1c(=O)n(CC(=O)c3ccccc3)cnc12	-132*
Cc1ccc(C)c(N(CC(=O)Nc2ccc(-c3nc4ccc(C)cc4s3)cc2)S(C)(=O)=O)c1	-80*
Cc1ccc(CSc2nnc(SCC(=O)N/N=C/c3ccccc3OCC(=O)O)s2)cc1	62
COc1ccc(-n2cnc3sc(-c4ccccc4)cc3c2=O)cc1	-118*
c1ccc2[nH]c(SCc3cn4cccnc4n3)nc2c1	-63*
COc1ccc(NC(=O)n2ncc3c(C)cccc32)cc1	-88*
CCOC(=O)c1oc2ccccc2c1N	-90*
O=C(NNC(=O)c1ccccc1O)c1ccco1	-82*
CN(CC(=O)Nc1ccc(Cl)c(S(=O)(=O)N(C)C)c1)Cc1ccccc1	-109*
CCOC(=O)c1ccc(NC(=O)N(CC)CC)cc1	-115*
C=C(C(=O)c1ccccc1)C(C)C(=C)C(=O)c1ccccc1	-149*
Cc1ccc(C(=O)CNc2ccc(Br)cc2)cc1	-71*
Cc1ccc(OCC(=O)c2cc(C)n(C3CC3)c2C)c([N+](=O)[O-])n1	-94*
Cc1ccc(-n2c(=S)[nH]c3c(oc4ccccc43)c2=O)cc1	-100*
CC(=O)Nc1nc2ccccc2n1Cc1ccc(Cl)cc1	51
O=C(CCc1ccccc1)n1nc(-c2ccccc2)nc1NCc1ccco1	-67*
Cc1cc(N2CCN(Cc3cn(C)nc3-c3cccc(Cl)c3)CC2)cc(C)n1	72
SMILES	aSyn 5UTR act
COc1ccc(C(=O)C(CN2CCOCC2)c2ccccc2)cc1F (stereo not drawn)	-108*
Cc1ncsc1C(=O)Nc1nc2c(s1)CCCC2	-159*
O=c1c(O)c(-c2ccc3c(c2)OCO3)oc2ccccc12	-133*
COc1ccc(NC(=O)Cn2nnc(-c3ccccc3NC(=O)c3ccco3)n2)cc1	-117*
CN1Cc2c(N3CCOCC3)nc3sc(C(=O)c4ccc(Br)cc4)c(N)c3c2CC1(C)C	105
O=C(Nc1nc2ccccc2n1CCN1CCOCC1)c1cn(-c2ccccc2)nc1-c1ccccc1	83
COc1ccc(OCc2cc(C(=O)N(C)Cc3cc(C4CC4)n[nH]3)no2)c(Cl)c1	-189*
Cc1ccc(OCc2cn3cccnc3n2)cc1	-62*
Clc1ccc(Cc2noc(-c3cccs3)n2)cc1	-132*
CCC(=O)NC(c1ccc(C)cc1)c1ccc2cccnc2c1O (stereo not drawn)	81
Cc1ccsc1/C=N/NC(=O)c1cc(-c2ccncc2)nc2ccccc12	67
Cc1ccc(NC(=O)c2ccccc2Cl)c(Cl)c1	-83*
COc1ccc(Cc2nc(-c3ccccn3)no2)cc1	-120*
N#Cc1c(-c2ccccc2)ccnc1Oc1ccccc1	-75*
Cc1ccc(C)c(OCCn2nnc3ccccc32)c1	-70*
COc1ccc2oc(=N)c(C(=O)Nc3cccc(C)c3C)cc2c1	-158*
Cc1ccc(NC(=O)N/C=C/c2ccc(Cl)cc2)cc1	-94*
O=C1CCCCC1Sc1nnc(Nc2ccccc2)s1 (stereo not drawn)	-127*
O=C(c1cc(-c2cccc(Cl)c2)on1)N1CCCCCC1	-175*
CCc1ccc2oc(C(=O)Nc3nonc3CC)c(C)c2c1	-135*
Cc1sc(NC(=O)Nc2ccccc2)c(C(N)=O)c1C	-161*
CN(c1ccccc1)S(=O)(=O)c1cc(C(=O)OCC(N)=O)ccc1Cl	-85*
COc1ccc(OCc2cc(C(=O)NC(C)Cc3cnccn3)no2)c(Cl)c1 (stereo not drawn)	-144*
CC(C)COc1ncnc2c1sc1nc3c(cc12)COC(C)(C)C3	-117*
CC(C)=C1C2C=CC1C1C(=O)N(c3ccc4c(c3)OCO4)C(=O)C21 (stereo not drawn)	-86*
SMILES	aSyn 5UTR act
CSc1ccccc1NC(=O)CSCc1ccc(C)cc1	-113*
CCCOc1ccc(/C=C/C(=O)N2CCOCC2)cc1	-68*
CCOc1ccc2nc(SCC(=O)c3ccccc3)sc2c1	-100*
c1ccc(-c2noc(C34CC5CC(CC(C5)C3)C4)n2)cc1	-69*
COc1cccc(N/N=C/c2cccc(Br)c2O)c1	-117*
Cc1ccnc(NC(=O)C2CC(=O)N(Cc3ccccc3)C2)c1 (stereo not drawn)	-112*
O=C(Cc1ccccc1)Nc1ccc(-c2nnc(-c3ccco3)o2)cc1	-77*
COc1ccc(/C=C/C(=O)Nc2cccc(S(=O)(=O)NC3=NCCCCC3)c2)cc1	-67*
O=C(CCc1ccccc1)Nc1ccccc1	-80*
Cc1[nH]c2ccccc2c1C(=O)COc1ccccc1	-113*
CC(C)(C)c1ccc(C(=O)c2cn[nH]c2-c2ccccc2O)cc1	-134*
CC(C)C(=O)Nc1cccc(C(=O)Nc2nnc(C(C)C)s2)c1	-120*
Cn1c(-c2ccccc2)cc2c3no[n+]([O-])c3ccc21	-69*
C/C(=N\NC(=O)c1ccoc1C)c1ccccc1	-127*
Cc1occc1C(=O)O/N=C(\N)c1ccc(Cl)cc1	-71*
Cc1cc(=O)[nH]c(S/C=C/c2ccccc2)n1	-78*
Cc1ccccc1C(=O)Oc1ccc(-c2csnn2)cc1	-68*
CC(=O)Nc1ccc(C(=O)Nc2cc(C)on2)cc1	-85*
O=C(CN1CCOCC1)N/N=C/C(Br)=C\c1ccccc1	-76*
Cc1nc(C(C)NC(=O)c2cc(COc3ccc(C)c(C)c3)on2)c(C)s1 (stereo not drawn)	-82*
COC(=O)[C@@H]1CCCN1C(=O)CCc1nnc(CCC2CCCCC2)o1	-116*
CC(C)CC(=O)Nc1ccc2oc(-c3ccncc3)nc2c1	-74*
C=CCOc1ccc(CNc2nccs2)cc1	-74*
COc1cc(OC)c(C(=O)O/N=C(\N)c2cccc(C)c2)cc1OC	-67*
CC1CCN(C(=O)COC(=O)c2ccccc2NC(=O)c2ccco2)CC1	-73*
SMILES	aSyn 5UTR act
Cc1cc[n+](C2=C([O-])c3ccccc3C(=O)/C2=N\S(=O)(=O)c2cccs2)cc1C	74
CN(C(=O)c1ccc(OC2CCN(CCc3ccccc3)CC2)cc1)C1CCCCC1	-125*
Cc1cc(C(=O)Nc2ccc(N3CCCC3)c(Cl)c2)ccc1[N+](=O)[O-]	-62*
Clc1ccc(-c2cc(CSc3ccccc3)on2)cc1	-181*
CCOc1ccc2nc3sc(C(=O)N4CCN(C)CC4)c(N)c3cc2c1	-80*
CC1(C)Cc2c(sc(NC(=O)Nc3ccccc3)c2C(N)=O)CO1	-158*
COc1ccc(-c2nn(-c3ccccc3)cc2CO)cc1	-86*
O=C(/C=C/c1cc2ccccc2o1)c1ccccc1O	-161*
CSc1cccc(NCc2ccc([N+](=O)[O-])cc2)c1	-63*
CN(C)CCCNc1cc(C(C)(C)C)nc2c(-c3ccc(Cl)cc3)cnn12	108
CC(C)c1ccc(OCc2nc(-c3ccccn3)no2)c(Br)c1	-67*
O=C(Nc1ccon1)c1cc2c(s1)CCCCCC2	-167*
COc1cc(OC)cc(-c2cc3nc(C)c(CCC(=O)NCc4ccccc4)c(C)n3n2)c1	75
COc1ccc(Cc2nc(C(=O)Nc3ccccc3)cs2)cc1	-73*
COc1ccccc1C(=O)Nc1ccc2ccccc2c1	-88*
